# Test results reported in the supplement of paper PMC8728848.
# The full list was thinned out, with the strongest signals kept by preference.
# B1: Erv41-EDTA (Saccharomyces cerevisiae), Q04651 (protein)
# chain: MKFLVNVALVFMVVYISYIYAAAPEHHHHHHDYDIPTTENLYFQGAMGYIDQQYVVDSQVRDTVQINMDIYVNTKCDWLQINVRDQTMDRKLVLEELQLEEMPFFIPYDTKVNDINEIITPELDEILGEAIPAEFREKLDTRSFFDESDPNKAHLPEFNGCHVFGSIPVNRVSGELQITAKSLGYVASRKAPLEELKFNHVINEFSFGDFYPYIDNPLDNTAQFNQDEPLTTYVYYTSVVPTLFKKLGAEVDTNQYSVNDYRYLYKDVAAKGDKMPGIFFKYNFEPLSIVVSDVRL
# Key:
# Test in all cases: glycan array binding signal (z-score within array); higher = stronger binding
# Conditions in all cases: glycan notation: IUPAC condensed, linker removed
# [1] = target: GlcNAc(a1-3)Gal(b1-4)GlcNAc
# Outline: (§1)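 Arrays were curated from the Consortium for Functional Glycomics database, 3228 in total, and kept only where the protein sequence was available. Binding is expressed as a within-array Z-score. This score was averaged across arrays of the same protein sequence at different concentrations or buffers and across linkers, and negative values can be read as non-binding.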
# [2] = target: GlcNAc(b1-2)Man(a1-3)[GlcNAc(b1-4)][GlcNAc(b1-2)Man(a1-6)]Man(b1-4)GlcNAc(b1-4)[Fuc(a1-6)]GlcNAc
# Outline: as §1
# [3] = target: GlcNAc(b1-2)[GlcNAc(b1-6)]Man(a1-6)[GlcNAc(b1-2)Man(a1-3)]Man(b1-4)GlcNAc(b1-4)[Fuc(a1-6)]GlcNAc
# Outline: as §1
# [4] = target: GlcNAc(b1-3)Gal(b1-4)GlcNAc(b1-3)Gal(b1-4)GlcNAc(b1-2)[GlcNAc(b1-3)Gal(b1-4)GlcNAc(b1-3)Gal(b1-4)GlcNAc(b1-6)]Man(a1-6)[GlcNAc(b1-3)Gal(b1-4)GlcNAc(b1-3)Gal(b1-4)GlcNAc(b1-2)Man(a1-3)]Man(b1-4)GlcNAc(b1-4)[Fuc(a1-6)]GlcNAc
# Outline: as §1
# [5] = target: GlcNAc(b1-3)Gal(b1-4)GlcNAc(b1-3)Gal(b1-4)GlcNAc(b1-3)Gal(b1-4)GlcNAc(b1-2)Man(a1-3)[GlcNAc(b1-3)Gal(b1-4)GlcNAc(b1-3)Gal(b1-4)GlcNAc(b1-3)Gal(b1-4)GlcNAc(b1-2)Man(a1-6)]Man(b1-4)GlcNAc(b1-4)GlcNAc
# Outline: as §1
# Kdn(a2-3)Gal(b1-3)GalNAc = target: Kdn(a2-3)Gal(b1-3)GalNAc
# Outline: as §1
# [6] = target: Man(a1-2)Man(a1-2)Man(a1-3)Man
# Outline: as §1
# [7] = target: Man(a1-3)[Man(a1-6)]Man(b1-4)GlcNAc(b1-4)[Fuc(a1-6)]GlcNAc
# Outline: as §1
# [8] = target: Neu5Ac(a2-3)Gal(b1-3)[Neu5Ac(a2-6)]GalNAc
# Outline: as §1
# [9] = target: Neu5Ac(a2-3)Gal(b1-3)]Neu5Ac(a2-3)Gal(b1-4)]GlcNAc
# Outline: as §1
# [10] = target: Neu5Ac(a2-3)Gal(b1-4)GlcNAc(b1-2)Man(a1-3)[Neu5Ac(a2-3)Gal(b1-4)GlcNAc(b1-2)Man(a1-6)]Man(b1-4)GlcNAc(b1-4)[Fuc(a1-6)]GlcNAc
# Outline: as §1
# [11] = target: Neu5Ac(a2-3)Gal(b1-4)GlcNAc(b1-2)[Neu5Ac(a2-3)Gal(b1-4)GlcNAc(b1-4)]Man(a1-3)[GlcNAc(b1-4)][Neu5Ac(a2-3)Gal(b1-4)GlcNAc(b1-2)[Neu5Ac(a2-3)Gal(b1-4)GlcNAc(b1-6)]Man(a1-6)]Man(b1-4)GlcNAc(b1-4)GlcNAc
# Outline: as §1
# [12] = target: Neu5Ac(a2-3)Gal(b1-4)GlcNAc(b1-2)[Neu5Ac(a2-3)Gal(b1-4)GlcNAc(b1-4)]Man(a1-3)[GlcNAc(b1-4)][Neu5Ac(a2-3)Gal(b1-4)GlcNAc(b1-4)Man(a1-6)]Man(b1-4)GlcNAc(b1-4)GlcNAc
# Outline: as §1
# [13] = target: Neu5Ac(a2-3)Gal(b1-4)GlcNAc(b1-6)GalNAc
# Outline: as §1
# [14] = target: Neu5Ac(a2-3)Gal(b1-4)[Fuc(a1-3)]GlcNAc
# Outline: as §1
# [15] = target: Neu5Ac(a2-3)Gal(b1-4)[Fuc(a1-3)]GlcNAc(b1-3)GalNAc
# Outline: as §1
# [16] = target: Neu5Ac(a2-3)Gal6S(b1-4)GlcNAc
# Outline: as §1
# [17] = target: Neu5Ac(a2-6)Gal(b1-4)GlcNAc(b1-2)Man(a1-3)Man(b1-4)GlcNAc(b1-4)GlcNAc
# Outline: as §1
# [18] = target: Neu5Ac(a2-6)Gal(b1-4)GlcNAc(b1-3)Gal(b1-4)GlcNAc(b1-3)Gal(b1-4)GlcNAc(b1-2)Man(a1-3)[Neu5Ac(a2-6)Gal(b1-4)GlcNAc(b1-3)Gal(b1-4)GlcNAc(b1-3)Gal(b1-4)GlcNAc(b1-2)Man(a1-6)]GalNAc
# Outline: as §1
# [19] = target: Neu5Ac(a2-6)Gal(b1-4)GlcNAc(b1-6)[Gal(b1-3)]GalNAc
# Outline: as §1
# [20] = target: Neu5Ac(a2-6)Gal(b1-4)GlcNAc6S
# Outline: as §1
# [21] = target: Neu5Ac(a2-6)GlcNAc(b1-4)GlcNAc
# Outline: as §1
# [22] = target: Neu5Ac(a2-8)Neu5Ac(a2-3)Gal(b1-3)GalNAc(b1-4)[Neu5Ac(a2-3)]Gal(b1-4)Glc
# Outline: as §1
# [23] = target: Neu5Ac(a2-8)Neu5Ac(a2-3)[Gal(b1-3)GalNAc(b1-4)]Gal(b1-4)Glc
# Outline: as §1
# [24] = target: Neu5Gc(a2-8)Neu5Gc(a2-3)Gal(b1-4)GlcNAc
# Outline: as §1
# [25] = target: Neu5Gc(a2-8)Neu5Gc(a2-6)Gal(b1-4)GlcNAc
# Outline: as §1
binder,measurement,setting,value
B1,glycan array binding signal (z-score),[1],-0.577
same,glycan array binding signal (z-score),[2],0.162
same,glycan array binding signal (z-score),[3],2.54
same,glycan array binding signal (z-score),[4],1.25
same,glycan array binding signal (z-score),[5],0.272
same,glycan array binding signal (z-score),Kdn(a2-3)Gal(b1-3)GalNAc,0.349
same,glycan array binding signal (z-score),[6],-0.638
same,glycan array binding signal (z-score),[7],-0.081
same,glycan array binding signal (z-score),[8],-0.609
same,glycan array binding signal (z-score),[9],-0.585
same,glycan array binding signal (z-score),[10],2.09
same,glycan array binding signal (z-score),[11],1.18
same,glycan array binding signal (z-score),[12],-0.72
same,glycan array binding signal (z-score),[13],-0.767
same,glycan array binding signal (z-score),[14],0.162
same,glycan array binding signal (z-score),[15],1.5
same,glycan array binding signal (z-score),[16],0.025
same,glycan array binding signal (z-score),[17],1.97
same,glycan array binding signal (z-score),[18],2.65
same,glycan array binding signal (z-score),[19],0.134
same,glycan array binding signal (z-score),[20],-0.865
same,glycan array binding signal (z-score),[21],0.004
same,glycan array binding signal (z-score),[22],-0.348
same,glycan array binding signal (z-score),[23],1.35
same,glycan array binding signal (z-score),[24],0.393
same,glycan array binding signal (z-score),[25],1.14
